One assay concerns CRL-7250. The experiment in a line: Cytotoxic Profiling of Annotated Libraries Using Quantitative High-Throughput Screening (AID 1296008). Further: potency means the concentration at half of the fitted maximal effect. On max response: on the % scale 0 is the no-effect control and ±100 the full control effect. Particulars: Five cell lines viability, CellTiter-Glo ATP luminescence, 48-72 h; max response: stronger effect = lower value. The gist of the method: (§1)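 Cytotoxicity was measured as CellTiter-Glo ATP luminescence, read after 10 min at room temperature. Compound treatment of the cells lasted 48 or 72 hr at 37 degrees Celsius in a qHTS format.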
Background: Cellular ATP, detected with luciferase, serves as a proxy for viable cell number.

The test system of another assay is HEK293. The description is as above. The conditions noted are these: Five cell lines viability, CellTiter-Glo ATP luminescence, 48-72 h; max response: stronger effect = lower value. The gist of the method:
as §1

Assay [1] concerns HaCat. The assay is described as above. The conditions noted are these: Five cell lines viability, CellTiter-Glo ATP luminescence, 48-72 h; max response: stronger effect = lower value. The method in brief: as §1
Another assay deals with KB-3-1. The description is as above. Particulars: Five cell lines viability, CellTiter-Glo ATP luminescence, 48-72 h; max response: stronger effect = lower value. The method in brief: as §1
In assay [2] the test system is NIH3T3. The description is as above. The conditions noted are these: Five cell lines viability, CellTiter-Glo ATP luminescence, 48-72 h; max response: stronger effect = lower value. The method in brief:
as §1

Assay [3] relates to HACAT. In words: qHTS assay to identify novel small-molecules to repurpose for Merkel cell carcinoma treatment (AID 1296009). The conditions noted are these: MCC and control cell lines, CellTiter-Glo viability, 72 h; at 44.8 µM (top of the series) unless noted. The gist of the method:
(§2)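 Cell viability, measured as CellTiter-Glo luminescence, was normalized between DMSO and no-cell wells. The cells had been exposed to 8- or 11-point compound dilutions for 72 hr at 37 degree celsius.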

Assay [4] concerns NIH3T3. The assay is described as above. The conditions noted are these: MCC and control cell lines, CellTiter-Glo viability, 72 h; at 44.8 µM (top of the series) unless noted. The method in brief: as §2

Records with an inconclusive call do not appear. A number with no mark means an inactive call. Calls of active or inactive are those of the source. The call rests on the fitted dose curve; in most records, active means well fitted inhibition curve with a large enough effect; inconclusive means small, poorly fitted or top-dose-only effect; inactive means flat fitted curve, though single readings scatter.
Further: nearly all actives have a fitted effect of over 60% in size.

For the compound `CC1(C)O[C@H]2CC(=O)OC[C@@]23C1=C(O)C(=O)[C@]1(C)C3CC[C@@]2(C)[C@H](c3ccoc3)OC(=O)[C@H]3O[C@]321` (stereo partly specified), the outcome with CRL-7250, in the assay on HaCat [1], in the assay with KB-3-1 and with NIH3T3 [2] was inactive. Further, in the assay on HEK293, the max response is 1.52%. Besides, the outcome in the assay with HACAT [3] and with NIH3T3 [4] was “inactive [at 17.4 µM]” in each case.

For `CSCC1OC(n2cnc3c(=O)[nH]cnc32)C(O)C1O` (stereo unspecified), the max response in the assay on CRL-7250 is -7.17%; in the assay with HEK293, -2.06%; in the assay with KB-3-1, 2.69%. Moreover, the compound was classed as inactive in the assay on HaCat [1], in the assay on NIH3T3 [2], in the assay on HACAT [3] and in the assay with NIH3T3 [4].

For `CC(=O)OCC(Cc1ccccc1)NC(=O)C(Cc1ccccc1)NC(=O)c1ccccc1` (stereo unspecified), the compound was classed as inactive in the assay on CRL-7250, in the assay on HaCat [1] and in the assay on NIH3T3 [2]. For the same compound, the max response in the assay with HEK293 is -2.31%; with KB-3-1, -0.456%. For the same compound, the outcome in the assay with HACAT [3] and in the assay with NIH3T3 [4] was “inactive [at 17.4 µM]” each time.

With `CC1(C)CC(NC(=O)C(=O)Nc2ccc(Cl)cc2)CC(C)(C)N1`, the max response with CRL-7250 is -5.64%; with HEK293 it was -2.65%; with KB-3-1, 4.82%. Besides, the compound was classed as inactive in the assay with HaCat [1], in the assay with NIH3T3 [2], in the assay with HACAT [3] and with NIH3T3 [4].

On to `CC(=O)c1ccc(O[C@@H]2OC[C@@H](O)[C@H](O)[C@H]2O[C@]2(CO)O[C@H](CO)[C@@H](O)[C@@H]2O)c(O)c1`, for which the outcome in the assay with CRL-7250, in the assay with HaCat [1], in the assay on KB-3-1 and with NIH3T3 [2] was inactive. Moreover, the max response in the assay on HEK293 is 2.18%. Further, the outcome with HACAT [3] and with NIH3T3 [4] was “inactive [at 17.4 µM]” in each case.

Turning to `C=C[C@H]1[C@H](O[C@@H]2O[C@H](CO)[C@@H](O)[C@H](OC(=O)/C=C/c3ccc(O)c(OC)c3)[C@H]2O)OC=C2C(=O)OCC[C@]21O`, the max response is -3.95% in the assay on CRL-7250, -3.81% in the assay on HEK293 and 6.87% with KB-3-1. Besides, the outcome with HaCat [1] and in the assay on NIH3T3 [2] was inactive. The outcome with HACAT [3] and with NIH3T3 [4] was “inactive [at 17.4 µM]” in each case.

On to `CC1(C)CC2C(O)C3=C(CC(C)(O)C2C1)C(=O)OC3` (stereo unspecified), for which the compound was called inactive in the assay on CRL-7250, in the assay on HaCat [1], in the assay with KB-3-1, in the assay on NIH3T3 [2], in the assay on HACAT [3] and in the assay with NIH3T3 [4]. The max response in the assay on HEK293 was -1.51%.

As for `COCCCc1sc(-c2ccccc2)nc1C(=O)Nc1ccccc1-c1nc2cc(CN3CCCC3)cnc2s1`, the compound was called inactive with CRL-7250, with HaCat [1], in the assay on KB-3-1 and in the assay with NIH3T3 [2]. For the same compound, the max response in the assay with HEK293 is -7.81%. Further, the outcome in the assay on HACAT [3] and with NIH3T3 [4] was “inactive [at 17.4 µM]” throughout.

As for `CC1=C(CC/C(C)=C/C(=O)O)[C@@]2(C)CCCC(C)(C)C2CC1=O` (stereo partly specified), the values for the max response in the assay on CRL-7250 and in the assay on HEK293 were -7.55% and -5.92%, respectively. Also, the call in the assay with HaCat [1], in the assay on KB-3-1, in the assay with NIH3T3 [2], in the assay with HACAT [3] and in the assay with NIH3T3 [4] was inactive.

With `COc1cc(C)c(C(=O)OC2C(C)OC(OC3CCC(C)C4C3C=C(C)C3/C(C)=C\CC/C(C)=C/C5(C)C=C(C(=O)O)C(C)CC56OC(=O)/C(=C(\O)C34C)C6=O)C(O)C2O)c(OC)c1` (stereo unspecified), the call in the assay with CRL-7250, with HaCat [1] and with NIH3T3 [2] was inactive. Further, the max response was -1.11% with HEK293 and -3.91% with KB-3-1. The outcome with HACAT [3] and in the assay with NIH3T3 [4] was “inactive [at 9.27 µM]” throughout.

For the compound `CCN(CCN(C)C)C(=O)CNCc1cc(C(N)=O)ccn1`, the compound was called inactive in the assay on CRL-7250, in the assay with HaCat [1], in the assay on NIH3T3 [2], in the assay on HACAT [3] and in the assay on NIH3T3 [4]. The max response was 1.94% in the assay with HEK293 and 7.84% with KB-3-1.

For `CC[C@H](C)[C@H](NC(=O)[C@H](Cc1ccc(O)cc1)NC(=O)[C@@H](N)C(C)C)C(=O)N[C@@H](Cc1cnc[nH]1)C(=O)N1CCC[C@H]1C(=O)N[C@@H](Cc1ccccc1)C(=O)O`, the compound was called inactive in the assay on CRL-7250, with HaCat [1], in the assay on KB-3-1 and with NIH3T3 [2]. Moreover, the max response in the assay with HEK293 is 0.716%. The outcome in the assay with HACAT [3] and in the assay with NIH3T3 [4] was “inactive [at 4.96 µM]” in each case.

`C=C[C@]1(C)C[C@@H](OC(=O)CSC2C[C@H]3CC[C@@H](C2)N3C)[C@]2(C)[C@H](C)CC[C@]3(CCC(=O)[C@H]32)[C@@H](C)[C@@H]1O` (stereo partly specified): the values for the max response with CRL-7250 and in the assay with KB-3-1 were -0.484% and -17.7%, respectively. In addition, in the assay with HEK293, the Potency is 1460 nM (active). Besides, the compound was classed as inactive with HaCat [1], in the assay with NIH3T3 [2], with HACAT [3] and with NIH3T3 [4].
